# Reference: PMC7862700, “An all-to-all approach to the identification of sequence-specific readers for epigenetic DNA modifications on cytosine”
# Tests used:
# Test in all cases: DAPPL (digital affinity profiling via proximity ligation, sequencing); 10 mM Tris-HCl pH 7.5, 50 mM NaCl, 1 mM DTT, 4% glycerol, room temperature, 30 min; GST-TFs on glutathione beads, 16-mer random dsDNA library, 0.1% formaldehyde crosslink after washing; high values mean tight binding
# Conditions in all cases: protein: recombinant; tags: N-terminal GST; dsDNA, one strand shown
# FLI1 = biological target: T1, FLI1 (Homo sapiens, UniProt Q01543 1-452)
# T1 sequence: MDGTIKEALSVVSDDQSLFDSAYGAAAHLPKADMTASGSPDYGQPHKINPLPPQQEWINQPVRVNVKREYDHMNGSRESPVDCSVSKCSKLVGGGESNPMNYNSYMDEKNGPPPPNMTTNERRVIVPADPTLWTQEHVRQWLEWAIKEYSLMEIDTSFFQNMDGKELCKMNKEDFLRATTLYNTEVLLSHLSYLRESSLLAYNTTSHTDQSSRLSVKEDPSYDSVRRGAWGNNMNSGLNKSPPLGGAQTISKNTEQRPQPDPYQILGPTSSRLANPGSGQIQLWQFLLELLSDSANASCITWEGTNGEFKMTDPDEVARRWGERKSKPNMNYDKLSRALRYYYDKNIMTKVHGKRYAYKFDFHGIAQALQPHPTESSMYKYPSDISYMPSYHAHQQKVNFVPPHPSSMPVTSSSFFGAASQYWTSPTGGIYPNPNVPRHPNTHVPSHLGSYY
# In short: (§1)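 Binding signal is each hexamer's read frequency for a factor divided by its frequency in the tag-only sample. The factors were GST-fused human transcription factors from yeast, captured on glutathione beads, DNA-barcoded and pooled with that sample. Pools were incubated with 200 nmole of a random double-stranded 16-mer DNA library in Tris/NaCl/DTT/glycerol buffer at room temperature for 30 min, then washed, crosslinked with 0.1% formaldehyde, proximity-ligated with BsaI/T4 ligase (1 h, 37 °C), PCR-amplified and sequenced on an Illumina NextSeq500.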
# ELK1 = biological target: T2, ELK1 (Homo sapiens, UniProt P19419 1-428)
# T2 sequence: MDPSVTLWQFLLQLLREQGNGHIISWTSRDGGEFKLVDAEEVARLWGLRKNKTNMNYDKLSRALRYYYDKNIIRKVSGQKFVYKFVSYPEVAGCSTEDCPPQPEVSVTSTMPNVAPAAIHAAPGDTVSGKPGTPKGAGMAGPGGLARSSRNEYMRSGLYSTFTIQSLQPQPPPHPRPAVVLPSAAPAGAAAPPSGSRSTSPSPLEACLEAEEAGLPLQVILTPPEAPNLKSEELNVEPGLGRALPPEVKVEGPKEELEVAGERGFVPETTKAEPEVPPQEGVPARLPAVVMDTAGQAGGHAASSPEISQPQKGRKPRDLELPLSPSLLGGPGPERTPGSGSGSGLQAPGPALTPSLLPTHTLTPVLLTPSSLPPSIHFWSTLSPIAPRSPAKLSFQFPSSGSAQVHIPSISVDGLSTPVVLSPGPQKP
# In short: as §1
# GABPA = biological target: T3, GABPA (Homo sapiens, UniProt Q06546 1-454)
# T3 sequence: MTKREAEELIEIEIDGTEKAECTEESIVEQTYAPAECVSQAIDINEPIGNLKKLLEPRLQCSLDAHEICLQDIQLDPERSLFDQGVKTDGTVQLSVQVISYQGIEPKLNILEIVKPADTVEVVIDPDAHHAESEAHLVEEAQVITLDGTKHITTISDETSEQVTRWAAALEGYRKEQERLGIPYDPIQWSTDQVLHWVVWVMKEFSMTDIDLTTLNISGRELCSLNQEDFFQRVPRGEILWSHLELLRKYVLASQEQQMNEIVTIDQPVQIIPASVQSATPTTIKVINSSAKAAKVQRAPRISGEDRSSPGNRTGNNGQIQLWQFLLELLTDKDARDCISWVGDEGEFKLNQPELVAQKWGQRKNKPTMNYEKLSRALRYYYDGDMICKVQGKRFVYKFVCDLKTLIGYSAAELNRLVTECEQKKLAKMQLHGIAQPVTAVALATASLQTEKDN
# In short: as §1
# ERG = biological target: T4, ERG (Homo sapiens, UniProt P11308 1-479)
# T4 sequence: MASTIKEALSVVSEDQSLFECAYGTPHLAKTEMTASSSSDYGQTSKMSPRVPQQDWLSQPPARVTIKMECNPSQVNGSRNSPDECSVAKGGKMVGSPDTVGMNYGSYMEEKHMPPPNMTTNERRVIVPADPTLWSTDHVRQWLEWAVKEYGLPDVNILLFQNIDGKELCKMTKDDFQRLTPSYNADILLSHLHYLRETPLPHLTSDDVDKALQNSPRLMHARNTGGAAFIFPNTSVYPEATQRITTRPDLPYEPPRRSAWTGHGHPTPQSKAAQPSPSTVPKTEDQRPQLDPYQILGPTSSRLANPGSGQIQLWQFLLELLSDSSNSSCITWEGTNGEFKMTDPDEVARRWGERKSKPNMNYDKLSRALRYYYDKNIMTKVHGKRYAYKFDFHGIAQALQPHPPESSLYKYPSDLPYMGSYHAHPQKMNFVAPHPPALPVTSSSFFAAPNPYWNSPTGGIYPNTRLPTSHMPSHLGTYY
# In short: as §1
# ELF1 = ELF1 (Homo sapiens, UniProt P32519 1-619)
# In short: as §1
# EHF = biological target: T5, EHF (Homo sapiens, UniProt Q9NZC4 1-300)
# T5 sequence: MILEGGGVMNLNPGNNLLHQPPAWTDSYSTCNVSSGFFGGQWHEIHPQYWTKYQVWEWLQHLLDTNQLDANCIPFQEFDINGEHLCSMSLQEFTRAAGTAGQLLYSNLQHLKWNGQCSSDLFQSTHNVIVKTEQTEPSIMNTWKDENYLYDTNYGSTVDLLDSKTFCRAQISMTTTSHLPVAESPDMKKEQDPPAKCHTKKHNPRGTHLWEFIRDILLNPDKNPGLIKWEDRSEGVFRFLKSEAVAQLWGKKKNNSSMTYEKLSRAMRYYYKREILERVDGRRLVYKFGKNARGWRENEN
# In short: as §1
# SPI1 = SPI1 (Homo sapiens, UniProt P17947 1-270)
# In short: as §1
# SPIB = SPIB (Homo sapiens, UniProt Q01892 1-262)
# In short: as §1
# ELK3 = biological target: T6, ELK3 (Homo sapiens, UniProt P41970 1-407)
# T6 sequence: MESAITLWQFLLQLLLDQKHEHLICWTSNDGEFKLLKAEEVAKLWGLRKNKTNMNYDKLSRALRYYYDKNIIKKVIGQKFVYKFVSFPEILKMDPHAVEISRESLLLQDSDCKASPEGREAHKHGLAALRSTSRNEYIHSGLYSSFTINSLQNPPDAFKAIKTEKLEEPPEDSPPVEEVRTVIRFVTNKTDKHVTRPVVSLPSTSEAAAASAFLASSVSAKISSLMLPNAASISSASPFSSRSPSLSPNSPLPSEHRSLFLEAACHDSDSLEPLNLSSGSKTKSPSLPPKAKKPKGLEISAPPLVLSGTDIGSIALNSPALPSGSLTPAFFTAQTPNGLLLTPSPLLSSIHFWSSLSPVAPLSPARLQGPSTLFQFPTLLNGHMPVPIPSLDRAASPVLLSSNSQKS
# In short: as §1
# SPIB, sequence (Q01892 whole entry): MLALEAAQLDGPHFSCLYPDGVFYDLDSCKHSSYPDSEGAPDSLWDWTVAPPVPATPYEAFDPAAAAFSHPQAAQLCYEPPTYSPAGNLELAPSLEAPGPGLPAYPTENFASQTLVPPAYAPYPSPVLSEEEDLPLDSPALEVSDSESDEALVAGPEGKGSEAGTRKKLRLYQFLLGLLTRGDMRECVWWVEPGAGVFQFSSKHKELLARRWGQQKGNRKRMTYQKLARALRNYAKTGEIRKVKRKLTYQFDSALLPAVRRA
# ELF1, sequence (P32519 whole entry): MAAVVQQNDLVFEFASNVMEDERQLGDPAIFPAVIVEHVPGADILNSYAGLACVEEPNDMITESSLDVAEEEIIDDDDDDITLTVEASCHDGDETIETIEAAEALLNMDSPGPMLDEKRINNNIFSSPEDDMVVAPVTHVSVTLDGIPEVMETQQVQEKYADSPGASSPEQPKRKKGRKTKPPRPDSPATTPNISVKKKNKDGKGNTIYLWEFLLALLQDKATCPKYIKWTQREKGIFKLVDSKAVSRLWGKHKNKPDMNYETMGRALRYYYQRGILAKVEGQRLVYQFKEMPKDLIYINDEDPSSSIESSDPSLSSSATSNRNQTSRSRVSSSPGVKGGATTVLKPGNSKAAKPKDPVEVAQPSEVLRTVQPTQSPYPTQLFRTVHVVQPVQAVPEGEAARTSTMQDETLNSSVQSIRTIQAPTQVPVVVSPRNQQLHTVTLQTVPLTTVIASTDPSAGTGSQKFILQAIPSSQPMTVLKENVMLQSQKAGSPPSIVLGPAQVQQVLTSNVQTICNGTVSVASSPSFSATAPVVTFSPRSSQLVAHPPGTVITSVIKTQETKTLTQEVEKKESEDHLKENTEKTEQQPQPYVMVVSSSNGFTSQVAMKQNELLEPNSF
sequence,measurement,setting,value
GAAGCT,binding signal,FLI1,"1.62 fold enrichment (6-mer frequency, TF over GST control)"
same,binding signal,ELK1,"1.7 fold enrichment (6-mer frequency, TF over GST control)"
same,binding signal,GABPA,"1.52 fold enrichment (6-mer frequency, TF over GST control)"
same,binding signal,ERG,"1.64 fold enrichment (6-mer frequency, TF over GST control)"
same,binding signal,ELF1,"1.44 fold enrichment (6-mer frequency, TF over GST control)"
same,binding signal,EHF,"1.69 fold enrichment (6-mer frequency, TF over GST control)"
same,binding signal,SPI1,"1.63 fold enrichment (6-mer frequency, TF over GST control)"
same,binding signal,SPIB,"1.64 fold enrichment (6-mer frequency, TF over GST control)"
same,binding signal,ELK3,"1.66 fold enrichment (6-mer frequency, TF over GST control)"
